Measurements taken from ChEMBL document CHEMBL4513216, “Probing the Open Global Health Chemical Diversity Library for Multistage-Active Starting Points for Next-Generation Antimalarials” (ACS Infect Dis, 2020).
Screen size: about 68,000 compounds; about 2,700 (4%) showed an effect of 50% or more. This excerpt belongs to a sample that is enriched for strong results.

System: Plasmodium berghei
Assay: Screen against P. berghei liver stage (PbLuc), transformed with Luciferase, at 2uM
Format: functional, HepG2
Conditions: tested at 2 uM

Row | SMILES | INHIBITION [%]
1 | CCOc1ncccc1NC(=O)Nc1c(C)nn(C(C)C)c1C | -10.87
2 | Cc1n[nH]c(C)c1NC(=O)CN1CCCC1c1noc(C(C)C)n1 (stereo unspecified) | 15.28
3 | CS(=O)(=O)NCCN1CCCC1c1ccc(Cl)cc1 (stereo unspecified) | 8.42
4 | CN1CCN(CC2(O)CCCN(C(=O)Cc3cccc(O)c3)CC2)CC1 (stereo unspecified) | 12.6
5 | Cc1cccc(-c2nc(CN3CC(n4nc(C)cc4C)C3)no2)c1 | 51.31
6 | CC(NC(=O)N(C)Cc1cnn(C)c1)c1nncn1C (stereo unspecified) | 18.63
7 | CCC(c1ccc(F)cc1)N1CCn2c(CO)nnc2C1 (stereo unspecified) | 18.76
8 | Cc1cc(C(F)(F)F)nn1CCCNC(=O)C1CCC1 | 31.12
9 | CC(C)c1nnc2n1CCN(Cc1ncc(-c3ccccc3)o1)C2 | -58.75
10 | CC(CNC(=O)Nc1ccc(F)cc1Br)N1CCOCC1 (stereo unspecified) | 74.22
11 | COCCc1noc(CN(C)c2cc(C)ncn2)n1 | 41.63
12 | O=C(NC[C@]12COC[C@H]1CN(Cc1ccncc1)C2)c1ccco1 | -5.65
13 | CCCC(=O)Nc1ccc(CC(=O)N(CC)CC2CCCCO2)cc1 (stereo unspecified) | -5.44
14 | COCCN1CCC(Nc2c(F)cc(C#N)cc2F)CC1 | -22.01
15 | Cc1cccc(C(C)CNS(=O)(=O)CCCC#N)c1 (stereo unspecified) | 16.95
16 | COCC(=O)N1CCCCC1c1nccc(C)n1 (stereo unspecified) | 18.22
17 | Cc1nc(CN2CC(Cc3ccccc3)CC2=O)no1 (stereo unspecified) | -12.68
18 | CN(CCc1ccncc1)C1CCCN(Cc2noc(C3CC3)n2)C1 (stereo unspecified) | 22.34
19 | CC(C)C(C)(C#N)NC(=O)Cn1cc(I)cn1 (stereo unspecified) | 64.9
20 | COc1ccccc1CCNC(=O)CNC1CCc2nc(C)nn2C1 (stereo unspecified) | 35.56
21 | COC(=O)c1ccc(/C=C/c2ncc(C(=O)O)s2)cc1 | -39.34
22 | CC(C)CC(=O)N1CC[C@H]2N(C)CC[C@@]2(C(=O)Nc2ccccc2)CC1 | 11.87
23 | Cc1ncc2c(c1CNC(=O)C1(C)CCCO1)CCNC2 (stereo unspecified) | 21.72
24 | CCCN1CCN(C(=O)c2scnc2C)CC1 | -21.84
25 | CCN1C(=O)C(c2ccccc2)CC12CCN(CCO)CC2 (stereo unspecified) | 21.06
26 | Cc1ccccc1C(=O)NCCCN1CCc2ccccc2C1 | -13.46

Row | SMILES | INHIBITION [%]
27 | CN(CC(N)=O)Cc1ccc(F)cc1Cl | -6.61
28 | CC(C)OC(=O)c1ccc(Cl)c(NC(=O)NCCN2CCOCC2)c1 | 50.94
29 | CCc1nc(CN2CCCC(NCc3cnc(C)s3)C2)no1 (stereo unspecified) | 77.57
30 | CCC(C)Oc1cc(C(=O)Nc2nnc(C(C)C)[nH]2)ccn1 (stereo unspecified) | 38.67
31 | Cc1c(C(=O)N2CCC2(C)C)nnn1-c1cccc2cnccc12 | 9.78
32 | Cc1ccnc(NC(=O)c2ccc(Cl)o2)c1 | 5.48
33 | COC(=O)C(c1cc(F)ccc1F)N(C)C(=O)c1cnccn1 (stereo unspecified) | -27.5
34 | O=C(Cc1ccon1)N1CCc2cc(Br)sc2C1 | -10.14
35 | CN1CCCC2(CCN(S(=O)(=O)c3c(Cl)nc4sccn34)C2)C1=O (stereo unspecified) | 66.11
36 | N#Cc1nc(COc2ccc3c(c2)OCO3)oc1NC1CC1 | 51.42
37 | CN(C)c1nc(N2CCCC2)nc2c1CCN(Cc1nccn1C)CC2 | 55.92
38 | CN1CCN(Cc2nnc(C3CCN(C4CCCCC4)CC3)n2C)CC1 | 26.81
39 | CC(C)(C)OC(=O)N1CCCN(c2nnc(C3CC3)s2)CC1 | 34.69
40 | CC(C)OCCOCc1cccc(NC(=O)NCCn2ccnc2)c1 | 3.85
41 | COCCN(Cc1ccc(C)o1)C(=O)Nc1ncc(C)s1 | 62.51
42 | CCCc1cc(CNC2CCN(c3cc(C)nc(N)n3)CC2)on1 | -13.81
43 | CCN(CCNC(=O)C1CCCN(C(C)=O)C1)c1ccccc1C (stereo unspecified) | 56.33
44 | CCOCCNC(=O)c1ccc(OC)cc1I | 30.48
45 | O=C(c1cccnc1)N1CCN(c2ccnc3ccsc23)CC1 | 4.52
46 | Cn1c(-c2ccccc2Cl)nc2cc(C(=O)NCCOCCO)cnc21 | 2.7
47 | CC(CNC(=O)N1CCNC(=O)CC1)Cc1cccs1 (stereo unspecified) | 57.59
48 | Cc1nc(CN2CCCC(c3nccs3)C2)cs1 (stereo unspecified) | -33.32
49 | c1ccc(COc2ccccc2CNC2CCc3ncnn3C2)cc1 (stereo unspecified) | 11.95
50 | CCOC1CCC2(CCN(C(=O)c3c[nH]cn3)CC2)c2ccccc21 (stereo unspecified) | 28.46
51 | CC1=Nc2c(c(O)nn2C2CCOCC2)C(c2cccnc2)S1 (stereo unspecified) | 18.76
52 | c1ccc(-c2nc(CN3CCn4c(nnc4C4CC4)C3)cs2)cc1 | 34.39

Row | SMILES | INHIBITION [%]
53 | Cn1cc(CN2CCC3(CC2)CN(c2cccnc2)C(=O)CO3)cn1 | -56.25
54 | CN1CCCC[C@@H]2[C@H]1[C@@H](c1ccccc1)CCN2C(=O)c1cccnc1 | 51.57
55 | CCN(CC)C1(Cc2cc(CC(C)C)on2)COC1 | 32.59
56 | COCC(NC1CCSCC1)c1ccnn1C (stereo unspecified) | 27.55
57 | COCCCN1CCCN(C(C)C(=O)Nc2cccc(I)c2)CC1 (stereo unspecified) | 42.76
58 | CCN(Cc1noc(C)n1)C(=O)C(c1ccc(C)cc1)N(C)C (stereo unspecified) | -0.28
59 | Cc1ccc(CN2CC[C@H](O)[C@@H](n3ccc(=O)[nH]c3=O)CC2)cc1 | 29.89
60 | c1cnc(NC[C@@H]2CCC[C@@H]3CN(Cc4csnn4)C[C@@H]32)nc1 | 55.7
61 | Cc1nc(-c2ccccc2C)n(CC(=O)NC(C)C2CC2)n1 (stereo unspecified) | 12.66
62 | Cc1ccc(CN2CC[C@H]3OCC[C@@]3(COCC(=O)N(C)C)C2)s1 | -14.52
63 | CC(C)N(C)Cc1cnc2n1CCN(C(=O)Cc1cccs1)C2C (stereo unspecified) | 70.31
64 | COc1ccccc1CN1C[C@@H]2COC[C@]2(COCc2ccncc2)C1 | 38.11
65 | CN1CCC2(CCN(c3ncc(F)cn3)CC2)C1=O | 34.19
66 | COCCOC(=O)N1C[C@@H]2CC[C@H]1CN(C1Cc3ccccc3C1)C2 | -31.79
67 | Cc1ccc(C(=O)NCCNC(=O)c2cncnc2C)cc1F | -9.98
68 | CCN(CC)C1(Cc2cc(-c3cccc(O)c3)on2)COC1 | 10.08
69 | NC(=O)C1CN(C(=O)Nc2ccc(SC(F)(F)F)cc2)CCO1 (stereo unspecified) | -31.17
70 | CSc1ccccc1C(=O)N(C)C1CCCN(CCc2ccccc2)C1 (stereo unspecified) | -1.89
71 | CC(C)n1[nH]c(=O)c2c1NC(=O)CC2c1cccnc1 (stereo unspecified) | -35.44
72 | CN(C)CCNC(=O)c1ccc(S(=O)(=O)N[C@@H]2CCNC2)cc1 | 8.31
73 | COCCCN1Cc2cccc(NC(=O)c3cc(F)ccc3F)c2C1 | -9.01
74 | CCC(NC1CSCCSC1)c1ccc(S(C)(=O)=O)cc1 (stereo unspecified) | 9.51
75 | CCC1c2ccsc2CCN1C(=O)NCc1ccccn1 (stereo unspecified) | -77.99
76 | Cc1cc(C)c2c(c1)C(CC(=O)O)C(=O)N2 (stereo unspecified) | 52.38
77 | CCCn1nccc1NC(=O)CN1CCn2c(nnc2C2CC2)C1 | 9.36
78 | CC(C)C(Sc1ccccc1)C(=O)N(C)Cc1nnc2n1CCC2 (stereo unspecified) | 64.39

Row | SMILES | INHIBITION [%]
79 | CC(NC(=O)CCc1nc(C(C)(C)C)no1)c1nnc2n1CCC2 (stereo unspecified) | 64.2
80 | Cc1ccc(C(C)NCc2c(C(C)C)nn(C)c2N2CCOCC2)o1 (stereo unspecified) | -41.76
81 | Cc1ccc(CN2CCC3(CCC(C(=O)N(C)C)O3)CC2)o1 (stereo unspecified) | 5.14
82 | COC(=O)N1CCCN(C(=O)c2cccc3cccnc23)CC1 | 5.72
83 | Cn1ccc(NCc2cc3cc(F)ccc3o2)n1 | 5.1
84 | CC(C)(O)CN1CCN(C(=O)c2cccn2Cc2cccnc2)CC1 | 54.5
85 | Cc1cccc(-c2ncc(CNC(C)Cc3ccncc3)cn2)c1 (stereo unspecified) | 24.23
86 | Cc1cc(C(=O)N(CC(F)(F)F)C2CCOCC2)c(C)o1 | 7.68
87 | NCc1n[nH]c(=O)n1-c1ccccc1Oc1ccccc1 | 28.73
88 | CCc1nc(CNC(C)(CO)C2CCCCC2)no1 (stereo unspecified) | 17.89
89 | Cc1nc(CNC(=O)N(C)Cc2cnn(C)c2)cs1 | 29.19
90 | CCN(CC)c1ncnc2c(C)nn(CC)c12 | -25.59
91 | Cc1c(C)n2c(SCC(=O)N3CCOCC3)nnc2[nH]c1=O | 33.59
92 | NC(=O)CCC1CCCN(c2ccnc3cc(F)ccc23)C1 (stereo unspecified) | 1.01
93 | CCCNc1ccc(C(=O)NCCc2cccc(OC)c2)cn1 | 19.09
94 | Cn1ncc2c(=O)[nH]c(CN(Cc3ccco3)C3CC3)nc21 | 5.09
95 | Cc1c(C(=O)N[C@@H]2CC[C@@H](N3CCCC3)[C@@H]2O)[nH]c2ccc(F)cc12 | 30.96
96 | CCn1nc(C)cc1C(=O)N1CC[C@H](OC)[C@H]2CN(CC3CC3)C[C@H]21 | 24.51
97 | CCCS(=O)(=O)N1CCN(c2ccc3nnc(CC)n3n2)CC1 | 8.76
98 | CC(C)c1nnc(NC(=O)CCC(=O)NCC2CCCO2)s1 (stereo unspecified) | 4.39
99 | CCCn1cc(-c2cc(-c3cnc(OC)nc3)c(C#N)c(N)n2)c(C)n1 | 38.61
100 | COCCOCC(=O)N1CCC(O)(c2ccc3nc(C)ccc3c2)CC1 | -3.38
101 | N#Cc1ccc(C(=O)N2CC(c3nc(-c4ncccn4)no3)C2)cc1 | 11.43
